Source: PubChem BioAssay AID1259336 (Sattelle Laboratory, UCL Respiratory, Division of Medicine, …, 2017)
Unmarked numbers belong to inactive results. Activity calls are given as the source filed them. No stated cut-off is given here; in the data, active means log2 fold change growth below about -1.8; inactive means the rest.

Assay: C. elegans growth inhibition, whole organism, log2 fold change (AID 1259336);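 further: growth scored by imaging after five days at 20 °C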
Conditions: anthelmintic screen, stronger effect = lower value

| SMILES | log2 fold change growth |
| --- | --- |
| Cc1cc(NCC(C)C)c2[nH]nc(-c3ccccc3)c2n1 | 0.0984 |
| Cc1nn(C(=O)Nc2cccc(C(F)(F)F)c2)c(C)c1Sc1ncccn1 | -0.494 |
| c1cncc(NCc2ccc(-c3cc4ccncc4cc3OC3CCNCC3)s2)c1 | 0.376 |
| c1ccc(-c2[nH]c3ccccc3c2[C@@H](c2ccccn2)N2CCCC2)cc1 | -0.0251 |
| COc1ccc2nccc(NC(=O)C3CCN(CCc4ccc(Cl)cc4)CC3)c2n1 | 0.423 |
| C[C@H]1CS(=O)(=O)CCN1/N=C/c1ccc([N+](=O)[O-])o1 | 0.236 |
| COC(=O)c1c(NC(=O)c2c(F)c(F)c(F)c(F)c2F)sc2c1CCCCC2 | 0.243 |
| Cc1cc(NC(=O)c2ccc(S(=O)(=O)N(Cc3ccccc3)C(C)C)cc2)no1 | -0.0868 |
| O=C([C@@H](c1ccc(Cl)cc1)c1cccnc1)N1CCN(c2ccc(C(F)(F)F)cc2)CC1 | -0.994 |
| O=C(Nc1ccnc(-c2cccnc2)n1)c1cc(C(F)(F)F)cc(C(F)(F)F)c1 | 0.327 |
| CCN(CC)CCCCCCNc1cc(OC)cc2c(C)ccnc12 | -0.053 |
| O=C(C1CCN(c2nnc(-n3cccc3)s2)CC1)N1CCC(Cc2ccccc2)CC1 | 0.102 |
| c1ccc(Oc2ccc(-c3cc(N4CCNCC4)n[nH]3)cc2)cc1 | 0.489 |
| O=C(Nc1ccc(C(F)(F)F)c(C(F)(F)F)c1)c1cc(Cl)ccc1O | 0.513 |
| Cc1cc(C)nc(-n2nc(C)cc2Nc2ccccc2)n1 | 0.0497 |
| O=C(NCc1ccco1)N1CCN(Cc2ccc(Cl)s2)CC1 | 0.334 |
| COc1nc2ccc(Br)cc2cc1[C@@H](c1ccccc1)[C@@](O)(CCN(C)C)c1cccc2ccccc12 | 0.248 |
| CC[C@@H]([C@H](C)O)n1ncn(-c2ccc(N3CCN(c4ccc(OC[C@@H]5CO[C@@](Cn6cncn6)(c6ccc(F)cc6F)C5)cc4)CC3)cc2)c1=O | -1.34 |
| CC(C)n1nc(-c2cc3c(Cl)cccc3[nH]2)c2c(N)ncnc21 | -2.56 (active) |
| O=C(NC1=NCCS1)c1sc2cc(F)ccc2c1Cl | -0.159 |

| SMILES | log2 fold change growth |
| --- | --- |
| COc1cccc(-n2nnnc2S(=O)(=O)Cc2ccccc2)c1 | 0.034 |
| OCCc1ccc(Nc2nccc(-c3nnc4ccccn34)n2)cc1 | -0.0214 |
| CC(C)(C)c1cc(C(=O)N2CCN(c3nccnc3C#N)CC2)n(Cc2ccccc2)n1 | -0.0659 |
| O=C(Nc1nnc(-c2ccc(Cl)cc2)o1)c1cccc(C(F)(F)F)c1 | -1.36 |
| COc1ccc(S(=O)(=O)Nc2ccc(CN3CCN(C(=O)c4cccc(C#N)c4)CC3)cc2)cc1 | 0.00585 |
| CCCn1nnc(NC(=O)COc2ccc(C3CCCCC3)cc2)n1 | 0.0714 |
| O=C(c1n[nH]c2c1CCCC2)N1CCN(Cc2ccc3c(c2)OCO3)CC1 | 0.387 |
| O=C(Nc1cccnc1)c1c(O)c2cccc3c2n(c1=O)CC3 | -4.81 (active) |
| CCc1ccc([C@@H]2C[C@H](C(F)(F)F)n3ncc(C(=O)NCc4ccc(OC)cc4)c3N2)cc1 | -1.82 (active) |
| Cc1ccc2nc(Cl)c(CNCc3cccs3)cc2c1 | -0.121 |
| c1coc(CNc2nc(N3CCCCC3)nc3ccccc23)c1 | -0.141 |
| Cc1ccc(C(=O)Nc2ccc(S(=O)(=O)O)c3cc(S(=O)(=O)O)cc(S(=O)(=O)O)c23)cc1NC(=O)c1cccc(NC(=O)Nc2cccc(C(=O)Nc3cc(C(=O)Nc4ccc(S(=O)(=O)O)c5cc(S(=O)(=O)O)cc(S(=O)(=O)O)c45)ccc3C)c2)c1 | 0.211 |
| COc1ccc(C2(C(=O)Nc3ccc(Br)cc3)CCCC2)cc1 | -0.749 |
| COc1ccc(-c2cnc3ccc(N4CCCC4)nn23)cc1OC | -0.625 |
| O=C(OCc1ccccc1)N1CCC(c2cc(-c3ccncc3)c(-c3ccc(F)cc3)[nH]2)CC1 | -0.374 |
| O=C(NCc1cc(Cl)cc(Cl)c1)c1c(C(F)(F)F)nc2ccccn12 | -0.11 |
| Nc1cccnc1Nc1ccc(Cl)cc1 | 0.497 |
| CC(C)(C)OC(=O)N1CCN(c2nccc(-c3ccc(-c4ccc(Cl)cc4)s3)n2)CC1 | 0.151 |
| O=C(CCC1CCCCC1)Nc1cccc(-c2nnc(-c3ccco3)o2)c1 | 0.147 |
